Laboratory results from publication PMC12136788.
Whole data set: some 24,000 sequences, median “enrichment r” near 0.99, cut for the highest 2% near 3.7. The list comes from a sample in which the highest values are over-represented; it also holds similar and randomly drawn sequences.

T1: UNK ZnF1-3 (human, UniProt Q9C0B0 31-174)
T1 sequence: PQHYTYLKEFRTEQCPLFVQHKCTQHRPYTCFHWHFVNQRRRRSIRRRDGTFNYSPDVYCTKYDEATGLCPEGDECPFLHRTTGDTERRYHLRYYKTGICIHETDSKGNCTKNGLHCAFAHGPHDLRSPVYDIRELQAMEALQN

B1: 59346998_59352246_650_CDS_ENSG00000215114_ENST00000399598|human|control|control (ssRNA)
RNA: GGGAGUUCUACAGUCCGACGAUCAUCCAAAUUCACUUGGCCACCAUGAACAAGGCGCUGAAGCUCCAGGGGAAUCUCUCCUCUCUUAACAGACUCCAGAAAUUGAGCAUUUGUUGGUUCAUUGUAAGGUCUCAAUUCUCCAUCCAACAGAGGAUUGAGCAUCA
B2: 244175_244709_261_3pUTR_ENSG00000185627_ENST00000382671|human|control|control (ssRNA)
RNA: GGGAGUUCUACAGUCCGACGAUCUUACACAGGAUCACUGCCUCAUCACUACUUUUCACCUUCUCACGAGUCUUUUCCAGAAAAGUAAGAGCCACAUUAGGAUCAGUCAUCUGUCUAACUACAUGAAGAAUGAUUUCCACGAGGCAACAGAGGAUUGAGCAUCA
B3: chr5:176910979:176910980:-_ENSG00000196923_ENST00000355841|hu_hu|FALSE|FALSE (ssRNA)
RNA: GGGAGUUCUACAGUCCGACGAUCCCCAGCGUCGAUCUUGAAGUCACAGCCAUGGCAUUUCGUGCCAAACAUCUUCUCAUAGUCUCGCUCGCAAUAGGGCACGCCCUCCUCCAUGUAGAAGGCCCUGUUCCGGAUGGGCGUCUUCAACAGAGGAUUGAGCAUCA
B4: 118753231_118753351_2268_3pUTR_ENSG00000125354_ENST00000354416|human|control|control (ssRNA)
RNA: GGGAGUUCUACAGUCCGACGAUCUGAAAUACCUCACAAGAAGAAUUCGGUAAGGCUAUCAUUCAAGACUCUAGGCUGGUAAUAAUAUUCAGGUUUAUUCUCCCUUUUGCAUCUGUGGGAUACCCAGAGUUAGAGAGAGGGGAACAACAGAGGAUUGAGCAUCA
B5: 16459948_16460068_3699_3pUTR_ENSMUSG00000024639_ENSMUST00000025541|mouse|control|control (ssRNA)
RNA: GGGAGUUCUACAGUCCGACGAUCAUCCCUAGUCAGAAAUAAACUGACAAAUUUACAUUCUCCUCUCUUAAAAAAGUAAAUAAAAUAACAUUAUUCAAAAUGUGAAUUAGCUAUAAGACAUACAAUUACAUAGAUACAUAUCAACAACAGAGGAUUGAGCAUCA
B6: chr17:64801638:64801639:+_ENSG00000154229_ENST00000413366|hu_hu|motif|central (ssRNA)
RNA: GGGAGUUCUACAGUCCGACGAUCAUCAAAUACAUAUAUAUACACACACAUAUGUAGUAAGAGCCUAAUCUAUCACGUAAACGGGCCAUUCAUUUUUGAAAUUUUAUCUACAUUUAAAAAGUAAUCUAUCUGAUACAGUGCCCACAACAGAGGAUUGAGCAUCA
B7: chr5:151611259:151611260:+_ENSMUSG00000034021_ENSMUST00000016569|mus_mus|FALSE|FALSE (ssRNA)
RNA: GGGAGUUCUACAGUCCGACGAUCGCAUUUCUGAACAUAAUGUUCAAGAAGUAAUAUCUAUACACAAUAACAUUCUAGACUAUUAAAAGCCCAUUCAAAUUACAGAAUUUUAUUGAUACAGUAGAUUAAUAUAAACUGAAAAAACAACAGAGGAUUGAGCAUCA
B8: 66017293_66045708_550_CDS_ENSMUSG00000056515_ENSMUST00000070673|mouse|control|control (ssRNA)
RNA: GGGAGUUCUACAGUCCGACGAUCAGCGUCCUUCAGGGGCACCUCCCUAAUAUCAGAGAGGUCACACUUGUUCCCAGCAAUCGCCAUCACAAUGUUUUCUGGGCCGUGCUCCUUCAGCUCCUUGACCCAUUUUUUCAAGGUAUGCAACAGAGGAUUGAGCAUCA
B9: chr6:41757443:41757444:+_ENSG00000214736_ENST00000398881|hu_mus|hu_hu_hu_mus_False|8_108 (ssRNA)
RNA: GGGAGUUCUACAGUCCGACGAUCGAACUGUCUGCUGGCAACAUCUCAGCCGACACUGGGGGAUGGGGGGGCAGUGGGGGGGGGUUCAGGCAAGGAGAGGGAGUCAACUUCAGCUGCCACUCAGGUAGCUGCCAUCAGUCACAGCAACAGAGGAUUGAGCAUCA
B10: 25965218_25965338_4171_CDS_ENSG00000143970_ENST00000336112|human|control|control (ssRNA)
RNA: GGGAGUUCUACAGUCCGACGAUCGCCUCUAUAGCUUGGCCCUAUCUGGGUGGGGCUUCCAUACAACUUCGGGGUUUGCAGGGGUGGAAGGAGUAGGGGCUGGUGGGUGGGGCUGUCUGCAGGCAGAGGAAGAACAGUAGAACUCAACAGAGGAUUGAGCAUCA
B11: 53358179_53360397_419_3pUTR_ENSMUSG00000033054_ENSMUST00000035850|mouse|control|control (ssRNA)
RNA: GGGAGUUCUACAGUCCGACGAUCCAUCGCUGCCGCUUGAUUUCUGCAAUUCCAUUUCUCGUUCGAGCUCUCUGAUGGGCAGCAAACCCUGGAGAACUGUGCAUGCUCCUGAUCUGAGAGAGUGUGUGGUCUAGCUUCUUCCAUCAACAGAGGAUUGAGCAUCA
B12: 31370942_31371062_1482_CDS_ENSMUSG00000006307_ENSMUST00000006470|mouse|control|control (ssRNA)
RNA: GGGAGUUCUACAGUCCGACGAUCUCCUGUGGUGGUGCUAGGGUUUGGAGUGGGAGAAAGGGUGCCCUCUGGUCCUGACCGAGCAGCUUCCCUCUCUGCCCGCUGGCUAGGAGUCAGGGGAGGCCUGCCCCUCUUCCUAGAGCACAACAGAGGAUUGAGCAUCA
B13: chr2:27806210:27806211:+_ENSMUSG00000026837_ENSMUST00000028280|mus_hu|FALSE|FALSE (ssRNA)
RNA: GGGAGUUCUACAGUCCGACGAUCUGUGGUUUCUUUGGCAGCUUCCACGGGCUUCUUGCUGGGGGUGGGCUCCUUCCCUAGGUCUUCGGGGUCUUCGUAGUAGGGGUAUUCGUAGUAAUAGGUCUCACCCUCGCCGUCUCCUUCCAACAGAGGAUUGAGCAUCA
B14: chr6:41757443:41757444:+_ENSG00000214736_ENST00000398881|hu_mus|hu_hu_hu_mus_False|58_108 (ssRNA)
RNA: GGGAGUUCUACAGUCCGACGAUCGAACUGUCUGCUGGCAACAUCUCAGCCGACACUGGGGGAUGGGGGGGCAGUGGGAAACUAGGCAGGCAAGGAGAGGGAGUCAACUUCAGCUGCCACUCAGGUAGGAUCUUGUGGUCACAGCAACAGAGGAUUGAGCAUCA
B15: chr6:43255143:43255144:+_ENSG00000146216_ENST00000259750|hu_hu|FALSE|FALSE (ssRNA)
RNA: GGGAGUUCUACAGUCCGACGAUCCUCAGGCCCCCUUCUUCCUCCCAGCUCCAAACCAGGGUGUUGUUGGUCCUGGGGCAGAGGUGAGGCUGGGGGCCCUACAUUCACGGUUCGGUUGGUGGCAAGGAGCAGGCCCAGGGCCUGCAACAGAGGAUUGAGCAUCA
B16: 8158834_8158954_592_CDS_ENSG00000178921_ENST00000314666|human|control|control (ssRNA)
RNA: GGGAGUUCUACAGUCCGACGAUCAGGGCCAUUGAGGGGUUCCGGCAUGCUCUCAGGGGAGAAACUCUGGAUGGGAUGGGGGAAGUGCUGCUCUGUCAUCCGGUCGUGCAGGGUAGCCAGAGCAAUGGCUUCCACCUCAGCUGACAACAGAGGAUUGAGCAUCA
B17: chr6:41757443:41757444:+_ENSG00000214736_ENST00000398881|hu_mus|hu_hu_hu_mus_False|18_108 (ssRNA)
RNA: GGGAGUUCUACAGUCCGACGAUCGAACUGUCUGCUGGCAACAUCUCAGCCGACACUGGGGGAUGGGGGGGCAGUGGGGGGGGGUUCAGGCAAGGAGAGGGAGUCAACUUCAGCUGCUCAAACUUCAGGAUCUUGUGGUCACAGCAACAGAGGAUUGAGCAUCA

Each binder was assayed against T1, UNK ZnF1-3 (assay: nsRBNS (natural sequence RNA bind-n-seq); RBNS binding buffer (assumed for nsRBNS): 25 mM Tris pH 7.5, 150 mM KCl, 3 mM MgCl2, 0.01% Triton X-100, 500 ug/ml BSA, 20 U/ml SUPERase-In, 4 C; UNK is unkempt and MSI1 is Musashi-1; names of the RNAs are library labels; protein concentration not given here; high values mean tight binding).

Binder | binding signal
B1 | 1.23 enrichment R
B2 | 1.47 enrichment R
B3 | 0.849 enrichment R
B4 | 1.58 enrichment R
B5 | 1.33 enrichment R
B6 | 1.16 enrichment R
B7 | 11 enrichment R
B8 | 0.683 enrichment R
B9 | 5.65 enrichment R
B10 | 5.58 enrichment R
B11 | 0.827 enrichment R
B12 | 0.887 enrichment R
B13 | 0.604 enrichment R
B14 | 1.42 enrichment R
B15 | 0.703 enrichment R
B16 | 0.632 enrichment R
B17 | 4.19 enrichment R
